Screens as filed in PubChem.
Tau FP inhib – qHTS for Inhibitors of Tau Fibril Formation, Fluorescence Polarization | K18 P301L tau heparin fibrillization, Alexa594 FP, 6 h | Microtubule-associated protein tau (Homo sapiens), P10636 | Potency, µM (top dose mostly 57.7 µM), for the others: at the highest dose activity, negative = inhibition, hits mostly inhibitors | AID 1468, 2008 | hit rate 0.39% among 280,000; also: nearly all actives have a fitted effect of over 55% in size
Target sequence (P10636 561-689 P618L limits assumed): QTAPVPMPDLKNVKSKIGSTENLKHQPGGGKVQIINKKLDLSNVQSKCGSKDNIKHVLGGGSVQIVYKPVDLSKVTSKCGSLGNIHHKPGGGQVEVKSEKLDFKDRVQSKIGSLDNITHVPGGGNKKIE
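FP of Alexa 594-tau after heparin (20 uM) induction. Substrate: human K18 P301L, 15 uM unlabeled, 0.24 uM labeled. Buffer 100 mM sodium acetate pH 7. 6 hr, 37 C.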
Tau fluor counter – Counterscreen qHTS for Inhibitors of Tau Fibril Formation, Fluorescence Polarization; tau K18 P301L Alexa594 fluorescence, heparin fibrillization; Potency, µM (series often up to 57.7 µM), for the others: top-dose activity change, negative = decrease; hit rate 0.93% among 280,000; AID 1463, 2008; also: nearly all actives have a fitted effect of over 55% in size
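Human K18 P301L tau (15 uM unlabeled plus 0.24 uM Alexa 594-labeled, final) in 100 mM sodium acetate pH 7 was mixed with compound and 20 uM heparin and incubated 6 hr at 37 C.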
HPGD block – qHTS Assay for Inhibitors of HPGD (15-Hydroxyprostaglandin Dehydrogenase); 15-hydroxyprostaglandin dehydrogenase [NAD(+)] (Homo sapiens), P15428; purified HPGD, NADH fluorescence kinetic, PGE2 substrate; Potency, µM, for the others: at the top dose activity change, negative = inhibition, hits mostly inhibitors; hit rate 4.3% among 150,000; active = well fitted inhibition curve with a large enough effect, not every such curve was filed as active; inconclusive = small, poorly fitted or top-dose-only effect, or another doubt; inactive = no such curve, though single readings can be large or run the other way
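20 nM HPGD preincubated 15 min at room temperature with compound in 50 mM Tris-HCl pH 8, 0.01% Tween 20. Started with 1 mM NAD+ and 30 uM prostaglandin E2; NADH fluorescence (360/450 nm) read 5 times over 30-s intervals, last minus first.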
ALDH1A1 block – qHTS Assay for Inhibitors of Aldehyde Dehydrogenase 1 (ALDH1A1); Aldehyde dehydrogenase 1A1 (Homo sapiens), P00352; hit rate 7.3% among 220,000; Purified ALDH1A1, NADH fluorescence, propionaldehyde substrate; AID 1030, 2008; Potency, µM (titrated, usually from 75.3 µM), without a hit: top-dose activity, negative = inhibition, actives largely listed as inhibitors; active = well fitted inhibition curve with a large enough effect, not every such curve was filed as active; inconclusive = small, poorly fitted or top-dose-only effect, or another doubt; inactive = no such curve, though single readings can be large or run the other way;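 also: plate controls were no enzyme wells and a reference inhibitor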
Target sequence (P00352 whole entry, looked up): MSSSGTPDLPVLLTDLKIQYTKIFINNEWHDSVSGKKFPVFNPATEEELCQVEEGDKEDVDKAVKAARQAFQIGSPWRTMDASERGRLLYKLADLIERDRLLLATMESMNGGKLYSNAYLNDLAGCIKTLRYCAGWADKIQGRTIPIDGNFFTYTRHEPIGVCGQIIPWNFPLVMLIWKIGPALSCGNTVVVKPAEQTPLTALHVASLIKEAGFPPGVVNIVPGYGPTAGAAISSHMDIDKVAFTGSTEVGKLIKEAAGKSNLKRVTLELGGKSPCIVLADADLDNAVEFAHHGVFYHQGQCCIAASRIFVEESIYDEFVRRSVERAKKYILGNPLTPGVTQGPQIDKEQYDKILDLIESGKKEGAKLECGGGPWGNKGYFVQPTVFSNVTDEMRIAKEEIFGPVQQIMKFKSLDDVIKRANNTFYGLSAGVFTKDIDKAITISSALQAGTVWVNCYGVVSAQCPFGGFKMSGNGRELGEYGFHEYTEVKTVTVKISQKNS
Tau ThT inhib – qHTS for Inhibitors of Tau Fibril Formation, Thioflavin T Binding. Potency, µM (doses to about 57.4 µM), for the others: top-dose activity, negative = inhibition, hits mostly inhibitors. recombinant tau K18 P301L (four-repeat tau fragment), heparin-induced fibrillization, ThT fluorescence. Microtubule-associated protein tau (Homo sapiens), P10636. AID 1460, 2008. hit rate 2.1% among 270,000; also: nearly all actives have a fitted effect of over 55% in size
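Tau K18 P301L fragment (15 uM unlabeled plus 0.24 uM Alexa 594-labeled) in 100 mM sodium acetate pH 7 with compound, fibrillization induced by 20 uM heparin for 6 hr at 37 C. Thioflavin T (30 uM) added, fluorescence read after 1 hr (ex 450, em 510 nm).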
JMJD2E inh – qHTS Assay for Inhibitors of Human Jumonji Domain Containing 2E (JMJD2E). JMJD2E catalytic domain, FDH-coupled NADH fluorescence (FDH is formaldehyde dehydrogenase). hit rate 1.6% among 230,000. Potency, µM (doses to about 57.1 µM), without a hit: at the top dose activity change, negative = inhibition, usual class: inhibitors. Lysine-specific demethylase 4E (Homo sapiens), B2RXH2; active = well fitted inhibition curve with a large enough effect, not every such curve was filed as active; inconclusive = small, poorly fitted or top-dose-only effect, or another doubt; inactive = no such curve, though single readings can be large or run the other way;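 also: 0% = wells with enzyme and -100% = buffer wells without enzyme; nearly all actives have a fitted effect of over 50% in size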
The depositor's hits bear a star; ? = inconclusive; · = not tested or not shown; [ ] = dose if it differs, or a comment. Hits are enriched below; roughly 9.9% of the tested compounds scored in any of these assays. Unless noted, calls follow the shape of the dose curve; as a rule, active = well fitted curve in the direction sought with a large enough effect; inconclusive = small, poorly fitted or top-dose-only effect, or another doubt; inactive = no such curve, though single readings can be large; an effect the other way counts as inactive or inconclusive. Unless noted, % is scaled to controls: 0 for no effect and ±100 for the full control effect; potency is read from the fitted curve at half-maximal effect.

SMILES	Tau FP inhib	Tau fluor counter	HPGD block	ALDH1A1 block	Tau ThT inhib	JMJD2E inh
O=C(CSc1ccc(Cl)cc1)Nc1ccc(-c2nc3ccccc3[nH]2)cc1	?	-1.4%	?	?	?	?
CC(C)CCOc1cccc(OCC(=O)NC2CCS(=O)(=O)C2)c1 (stereo not given)	2.0%	-13.7%	-6.9%	-2.6%	-13.5%	4.9%
Cn1cccc1Cc1nnc(SCC(=O)Nc2ccc3c(c2)OCCO3)n1CCc1ccccc1	5.3%	-23.6%	-15.8%	14.1µM*	?	-15.6%
O=C(Nc1ccc(F)cc1)N1CCC(c2nc3c(nnn3Cc3ccccc3Cl)c(=O)[nH]2)CC1	1.7%	-18.0%	·	-8.6%	-0.7%	-4.3%
CCCC1C2C(=O)N(c3ccccc3)C(=O)C2ON1c1ccccc1 (stereo not given)	2.9%	-7.3%	-11.0%	-11.8%	-2.5%	5.7%
Cc1ccc(-c2n[nH]c(=S)n2/N=C/C=C/c2ccccc2[N+](=O)[O-])cc1	5.1%	?	2.82µM*	4.6%	?	2.2%
C#Cc1ccc([C@@H]2C=C(C(=O)OCC=C)O[C@H](OCCCCO)C2)cc1	-0.5%	-8.1%	·	15.8µM*	?	-0.3%
CCCCCCn1c(SCCCC)nc2c1c(=O)[nH]c(=O)n2C	-1.7%	-1.9%	-11.3%	-9.9%	-13.2%	12.0%
CCOC(=O)c1cnc2c(ccc3ccccc32)c1Nc1cccc(C(F)(F)F)c1	-14.4%	-15.3%	·	·	-4.0%	·
CCOc1ccc(NC(=O)CN2CCN(C3c4ccccc4-c4ccccc43)CC2)cc1	9.6%	-14.0%	-17.2%	11.2µM*	?	-2.6%
c1ccc(C[n+]2cccc(-c3cc4ccccc4[nH]3)c2)cc1	·	·	3.5%	-12.6%[13.5 µM]	·	·
Cc1ccc(NC(=O)CN(C)S(=O)(=O)c2ccc3c(c2)CCC(=O)N3)c(C)c1	?	-12.1%	·	·	-5.7%	·
O=c1[nH]c(-c2ccccc2Cl)nc2c1sc(=S)n2-c1ccccc1	1.6%	4.4%	·	?	1.5%	-25.3%
COc1ccc(N2C(=O)CCC(C(=O)NCc3ccccn3)C2c2ccc(F)cc2)cc1 (stereo not given)	3.8%	-8.6%	0.9%	3.7%	-10.1%	-1.2%
O=c1nc2ccccc2c2n1CC(CN1CCN(c3ccccc3F)CC1)N2 (stereo not given)	-3.7%	-9.7%	-0.8%	7.5%	-11.5%	12.8%
N#Cc1c(N(CCO)CCO)nc(N)c2c(N)nc3c(c12)CC(=O)N3Cc1cccs1	?	?	·	·	15.8µM*	?
COc1ccc(N2C(=O)C(Cl)=C(Oc3cccc(OC)c3)C2=O)cc1	22.4µM*	-18.6%	·	17.8µM*	14.1µM*	-6.0%
COC(=O)/C=C1\N/C(=N\c2nc(C)cc(C)n2)N(c2ccc(Cl)cc2)C1=O	2.9%	-13.7%	·	-12.6%	-13.6%	-9.2%
Cc1cc(C)cc(NC(=O)c2ccccc2CC[N+](=O)[O-])c1	3.9%	-2.1%	-17.6%	2.82µM*	-0.3%	2.5%
COc1ccc(CCNC(=O)CN2CCN(c3ccccc3Cl)CC2)cc1	9.3%	-11.5%	-1.6%	3.16µM*	-15.1%	-2.7%
O=C(Nc1ccccc1Br)C1CC(=O)N(c2ccc3c4c(cccc24)CC3)C1 (stereo not given)	14.8%	-1.0%	-15.3%	20µM*	-12.7%	0.8%
CC(NCc1ccc(F)cc1)C(=O)NC1CCCCC1 (stereo not given)	-20.2%	-21.4%	·	3.4%	31.6µM*	-7.1%
O=C(CSc1ccccc1C(=O)NCc1ccccc1)NC1CCCCCCC1	-11.2%	-8.5%	20µM*	-9.8%	-5.3%	0.1%
N#CC(C#N)=Cc1ccc(-c2ccc(S(=O)(=O)N=C(N)N)cc2)o1	8.0%	?	?	?	20µM*	0.4%
CCOc1ccc(NC(=O)Nc2cc(C(C)C)ccc2C)cc1	9.1%	?	·	·	-4.9%	10.1%
SMILES	Tau FP inhib	Tau fluor counter	HPGD block	ALDH1A1 block	Tau ThT inhib	JMJD2E inh
COc1ccc(N(C(=O)CCl)C(C)(C(=O)Nc2c(C)cccc2C)c2ccccn2)cc1 (stereo not given)	7.9%	-11.6%	0.8%	3.9%	?	-0.7%
COC(=O)c1ccc(Nc2cc(C)nc3ncnn23)cc1	2.7%	4.4%	·	-7.6%	-5.0%	7.1%
COc1ccc(/C=N/NC(=O)C(=O)N2CCCC2)cc1OC	-5.4%	-3.0%	31.6µM*	2.2%	-6.0%	-1.7%
CN(C)S(=O)(=O)c1cc(NC(=O)CSc2nn(-c3ccc(Cl)cc3)c(=S)s2)ccc1Cl	25.1µM*	?	-9.2%	?	?	-4.5%
Cc1ccc(C2NCCS2)cc1 (stereo not given)	?	-16.0%	·	7.3%	22.4µM*	-6.4%
CC(=O)N(Cc1ccc(F)cc1)Cc1nc2ccccc2c(=O)[nH]1	-0.5%	-4.4%	·	5.4%	-0.8%	7.5%
Cc1ccccc1Cn1c(CN2CCN(C(=O)c3ccco3)CC2)nc2c1c(=O)n(C)c(=O)n2C	-7.1%	0.7%	-2.1%	?	-0.2%	-0.3%
C=CCc1cccc(/C=N/NC(=O)CNc2ccccc2OC)c1O	?	15.8µM*[quencher]	·	-8.4%	?	?
O=C1CCCCCC1C1(O)C(=O)Nc2ccccc21 (stereo not given)	-2.0%	1.8%	-9.7%	-0.1%	-0.7%	7.8%
COc1ccc(OC)c(NC(=O)N2CCC(CN3CCCCC3)CC2)c1	-2.7%	-10.3%	·	·	-5.4%	·
COC(=O)C/C=C/[C@@H](C)[C@@H](/C=N/O[C@@H](C)c1cn([C@H](CO)Cc2ccccc2)nn1)NS(=O)(=O)c1ccc(C)cc1	-0.6%	-14.1%	-1.8%	17.8µM*	-10.0%	4.3%
CCOC(=O)c1ccc(NC(=O)c2cn(-c3ccccc3)nc2-c2ccc(OC)c(OC)c2)cc1	10µM*	?	·	·	?	·
COc1cccc(C(=O)Nc2cccc(-c3nnc(-c4ccco4)o3)c2)c1	-13.6%	?	20µM*	?	?	-6.3%
CC1(C)OC(=O)C(=Cc2ccc[nH]2)C(=O)O1	-5.4%	-9.4%	·	15.8µM*	-8.0%	-6.9%
COc1ccc2nc(C)cc(SCC(=O)N/N=C/c3ccc(O)c(O)c3)c2c1	-5.6%	?	·	28.2µM*	?	5.01µM*
CC(C)C(=O)NC(c1cccs1)c1cc([N+](=O)[O-])c2cccnc2c1O (stereo not given)	-6.7%	-21.8%	-21.8%	1.0%	14.1µM*	-6.0%
CCOC(=O)c1cccc(NC(=O)CCS(=O)(=O)c2ccc(Br)s2)c1	?	-13.2%	10.0%	11.4%	5.6%	-4.5%
O=C1N=c2ccccc2=C1c1c(O)n(-c2cccc(F)c2)[nH]c1=O	?	-25.1%	5.62µM*	25.1µM*	14.1µM*	?
